Consider 40 compounds from PubChem BioAssay (NCI).

Several values for one entry are separate records, joined by “and”; a condition that tells them apart may be missing. Equal values may be shown once. About 83,000 compounds went through this panel and 20% of them were active in at least one assay; those are over-represented in the sample as a whole.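 Compound tested at a single concentration for 48 hours in 96-well plates; a percent growth value below 10 was scored as active.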 Unmarked numbers belong to inactive results. Activity calls are given as the source filed them.

The test system of this test is MDA-MB-468 breast. The test can be described thus: NCI-60 one-dose screen, 48 h (100 = growth as untreated, 0 = no growth, -100 = all killed). The settings on record: 10 µM unless noted.
On to `CC1(C)N=C(N)N=C(N)N1c1ccc(OCCCCNC(=O)c2ccc(S(=O)(=O)F)cc2)c(Cl)c1`, for which the growth is 64.7%.
On to `CN1C(=O)N[C@H]2[C@@H]3NC(=O)c4ccc(Br)n4[C@@H]3C[C@]21O`, for which the growth was -50.6% (active).
Next, `COc1ccc(O)c(CNC(=O)CN2CCCC2=O)c1`: 108%.
As for `CC(=O)OC1CCC2(C)C(CCC3C2CC(=O)C2(C)C3CC(Sc3ccc(N(CCCl)CCCl)cc3)C2C(C)=O)C1` (stereo not given), the growth was 86.6%.
Next, `COc1cc(C2CC(=O)Nc3nc(N)[se]c32)c(OC)c2c1OCO2` (stereo not given): 109%; `CCCN1C(=O)NC(=O)C(CC)(N2C(=O)c3c(F)c(F)c(F)c(F)c3C2=O)C1=O` (stereo not given): -50.8% (active); `CCCCCCCCCCCCCCCC[N+](C)(C)Cc1ccccc1`: -27.3% (active) and -40.6% (active).
On to `CN1CCC(O)(c2ccc(F)cc2)C(C(=O)c2ccc(F)cc2)C1` (stereo not given), for which the growth was 44.2%.
Next, `Oc1ccccc1C=NCCN=Cc1ccccc1O.[Fe]`: 64.3%; `COc1cc(C2CC(=O)Nc3nc(N)[se]c32)cc(OC)c1OC` (stereo not given): 99.3%.
Under `O=C(O)CNC(=O)C(Cl)(Cl)Cl` stands 98.8%; under `C[C@]12CC[C@H]3[C@@H](CC[C@]4(O)C[C@@H](O[C@@H]5O[C@H](CO)[C@@H](O[C@@H]6OC[C@@H](O)[C@H](O)[C@H]6O)[C@H](O)[C@H]5O)CC[C@]34C=O)[C@@]1(O)CC[C@@H]2C1=CC(=O)OC1`, 38.7%.
Next, `Cc1c(C)c([N+](=O)[O-])c(C)c(C)c1[N+](=O)[O-]`: 95.2%; `C#CC1(O)CCC(C(C)(C)C)CC1` (stereo not given): 122%.
Regarding `CNC(=O)Oc1ccccc1`, the growth is 101%.
Under `C[C@]12CC[C@H]3[C@@H](C[C@@H]4SC(Nc5ccccc5)=N[C@@]45C/C(=N/O)CC[C@]35C)[C@@H]1CCC2=O` stands 59.9%; under `CC1(C)N=C(N)N=C(N)N1c1ccc(CCCCc2ccc(S(=O)(=O)F)cc2)cc1`, -3.5% (active).
Next, `O=C(Nc1ccncc1F)c1cn(CC2CC2)c2ccccc12`: 107%; `O=S(=O)(c1ccc(Cl)cc1)C(Cl)(Cl)Cl`: -20.4% (active).
With `C=CC(O)CN1CC1CC` (stereo not given), the growth is 105%.
In the case of `Fc1ccc2c(c1)c(-c1nc(-c3c[nH]c4ncccc34)cs1)cn2CCCCN1CCCCC1`, the growth is -56.6% (active).
Next, `ClCCN(CCCl)c1nc(Cl)c(C2CC(c3ccccc3)=NN2c2cc(Cl)cc(Cl)c2)s1` (stereo not given): 111%.
Next, `CC(=O)Nc1nc2c(s1)C1=CC[C@H]3[C@@H]4CC[C@H](OC(C)=O)[C@@]4(C)CC[C@@H]3[C@@]1(C)CC2`: 55.7%; `CN(C)C(=O)Oc1ccccc1`: 113%.
Next, `Clc1ccc(SSC(Cl)(Cl)Cl)cc1`: 104%.
With `CC[C@H](C)[C@H](NC(=O)[C@H]1CCCCN1C)C(=O)N(C)[C@H](CCc1nc(C(=O)N[C@@H](Cc2ccccc2)C[C@H](C)C(=O)O)cs1)C(C)C`, the growth was 36.1%.
Next, `COS(=O)(=O)c1ccccc1`: 114%; `CO[C@H](C(=O)O)[C@@H]1Cc2cc3cc(OC4CC(OC5CC(O)C(O)C(C)O5)C(O)C(C)O4)c(C)c(O)c3c(O)c2C(=O)[C@H]1OC1CC(OC2CC(OC3CC(C)(O)C(O)C(C)O3)C(O)C(C)O2)C(O)C(C)O1` (stereo not given in full): -16.7% (active); `CC(=O)[O][Hg][c]1ccccc1`: -83.8% (active).
For the compound `N#[N+]c1cnc([O-])[nH]c1=O`, the growth was 88.4%.
Consider `CCCn1cc2c3c(cccc31)[C@H]1C[C@@H](C)CN(C)[C@@H]1C2`, for which the growth was 95.5%.
Under `C[C@]12CCc3sc(Nc4ccc(F)cc4)nc3C1=CC[C@@H]1[C@@H]2CC[C@]2(C)C(=O)CC[C@@H]12` stands 40.8%; under `C#Cc1ccc2c(c1)C(c1ccccc1F)=NCC(=O)N2C`, 26%; under `O=S(=O)(F)c1cccc(Cl)c1C[P+](c1ccccc1)(c1ccccc1)c1ccccc1`, 46.9%.
Under `COc1cc(C2(C#N)CCN(C)CC2)cc(OC)c1OC` stands 108%; under `COC(=O)[C@H](Cc1ccccc1)NC(=O)c1csc([C@@H](C[C@H](C(C)C)N(C)C(=O)[C@@H](NC(=O)[C@H]2CCCCN2C)C2CC2)OC(C)=O)n1`, -3.15% (active).
Next, `CC1(C)N=C(N)N=C(N)N1c1ccc(CCC(=O)Nc2cccc(S(=O)(=O)F)c2)cc1`: 28%; `CCCCNC(c1ccc(Cl)cc1)C(O)c1ccc(Cl)cc1` (stereo not given): -14.6% (active); `Cc1cc(C)c(CBr)c(C)c1`: 98.9%.
Turning to `COC1CC2c3ccccc3C1C(C)=[N+]2C` (stereo not given), the growth was 96.4%.
